The nature of test [1]: Caspase-3/7 induction in CHO-K1 cells by small molecules, qHTS cell viability counter screen (AID 1346979). Also: potency is read from the fitted curve at half-maximal effect; nearly all actives have a fitted effect of over 35% in size. The essentials:
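To flag cytotoxic compounds, treated CHO-K1 wild-type cells were given CellTiter-Fluor at 16hr and read fluorescently after 1hr at 37C; the caspase-3/7 luminescence was measured in these same wells.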

Test [2] concerns the target Nuclear receptor subfamily 1 group I member 2 (Homo sapiens) (UniProt O75469). As to the kind of experiment: Human pregnane X receptor (PXR) small molecule agonists, qHTS assay (AID 1346982). Also: nearly all actives have a fitted effect of over 35% in size. Also: potency is read from the fitted curve at half-maximal effect. As to activation: % is scaled to controls: 0 for no effect and ±100 for the full control effect. The essentials:
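Agonist mode qHTS: PXR-Luc HepG2 cells plated 5 hr before DMSO-dissolved compounds were pinned in, cultured 24 hr at 37 C, 5% CO2; ONE-Glo luminescence readout.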
On the technique in general: In qHTS, concentration-response curves come from the screen itself.

Test [3] concerns the target Cytochrome P450 2C9 (Homo sapiens) (UniProt P11712). As to the kind of experiment: Cytochrome P450 Family 2 Subfamily C Member 9 (CYP2C9) small molecule antagonists: luciferase reporter qHTS assay (AID 1671198). Also: nearly all actives have a fitted effect of over 50% in size. Also: potency is read from the fitted curve at half-maximal effect. The essentials: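 Enzyme-substrate mix preincubated with compound 10 min at room temperature; reaction started with NADPH regeneration solution, 1 h 37C. Luminescent luciferin product read after 20 min detection reagent.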
In general terms: In a reporter assay the amount or activity of a reporter protein is the signal.

Test [4] can be described thus: Caspase-3/7 induction in CHO-K1 cells by small molecules, qHTS assay (AID 1346980). Also: nearly all actives have a fitted effect of over 15% in size. Also: potency is read from the fitted curve at half-maximal effect. As to caspase-3/7 activation: % is scaled to controls: 0 for no effect and ±100 for the full control effect. The method, boiled down:
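Luminescent Caspase-Glo 3/7 read (30min, room temperature) quantified apoptosis induction. Cells were wild-type CHO-K1, treated with compound for 17hr at 37 C and 5% CO2.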

Test [5] is described as follows: Caspase-3/7 induction in HepG2 cells by small molecules, qHTS cell viability counter screen (AID 1346981). Also: nearly all actives have a fitted effect of over 30% in size. Also: potency is read from the fitted curve at half-maximal effect. The method, boiled down: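 Steps: seed 2,000 HepG2 cells per well; incubate 5 hr at 37 C; pin-add compounds in DMSO; incubate 16 hr; add CellTiter-Fluor; after 1 hr at 37 C and 5% CO2, read fluorescence.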
The target in test [6] is Cytochrome P450 2D6 (Homo sapiens) (UniProt P10635). Briefly: Cytochrome P450 Family 2 Subfamily D Member 6 (CYP2D6) small molecule antagonists: luciferase reporter qHTS assay (AID 1671196). Also: nearly all actives have a fitted effect of over 50% in size. Also: potency is read from the fitted curve at half-maximal effect. The essentials: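 P450-Glo format: CYP2D6 converts a proluciferin substrate to luciferin in an NADPH-driven reaction lasting 1 h at room temperature. Light output, proportional to CYP2D6 activity, reflects interference by test chemicals.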

In test [7] the target is Cytochrome P450 2C19 (Homo sapiens) (UniProt P33261). Briefly: Cytochrome P450 Family 2 Subfamily C Member 19 (CYP2C19) small molecule antagonists: luciferase reporter qHTS assay (AID 1671197). Also: nearly all actives have a fitted effect of over 65% in size. Also: potency is read from the fitted curve at half-maximal effect. The method, boiled down:
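First, compounds are pinned into enzyme-substrate mix and held 10 min at room temperature. Second, NADPH regeneration solution is added and plates incubate 1 h at 37C. Third, detection reagent is added and luminescence read after 20 min.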

Test [8] has as its target Nuclear receptor subfamily 1 group I member 2 (Homo sapiens) (UniProt O75469). Briefly: CYP3A4 induction through human pregnane X receptor (PXR) by small molecules, qHTS assay (AID 1346984). Also: % is scaled to controls: 0 for no effect and ±100 for the full control effect; nearly all actives have a fitted effect of over 40% in size. The method, boiled down: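 Steps: seed DPX-2 cells, 5 hr at 37C; pin-transfer compounds; 24 hr at 37C; add Luciferin-IPA (3uM final), 3 hr at 37C; add One-Glo, 30 min RT; read luminescence.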

Test [9] has the same target. As to the kind of experiment: Human pregnane X receptor (PXR) activation by small molecules, qHTS assay (AID 1346985). Also: nearly all actives have a fitted effect of over 40% in size. Also: potency is read from the fitted curve at half-maximal effect. As to activation: % is scaled to controls: 0 for no effect and ±100 for the full control effect. The method, boiled down: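 DPX-2 cells (HepG2 co-transfected with a PXR response element and a CYP3A4-promoter luciferase construct) were seeded at 2,000 per well, rested 5 hr at 37C, then exposed to DMSO-dissolved compounds for 24 hr. Activation was read as luciferase luminescence.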

Test [10] addresses Nuclear receptor subfamily 1 group I member 2 (Rattus norvegicus) (UniProt Q9R1A7). Briefly: Rat pregnane X receptor (rPXR) activation by small molecules, qHTS assay (AID 1346983). Also: % is scaled to controls: 0 for no effect and ±100 for the full control effect; nearly all actives have a fitted effect of over 20% in size. As to conditions: rPXR luciferase reporter cells, One-Glo luminescence, 24 h; max activation: stronger effect = higher value. The essentials: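 Luminescent readout (One-Glo luciferase, 30 min room temperature) followed 24 hr compound treatment at 37 C of rPXR cells plated 2,000 per well and preincubated 5hr; qHTS format with compounds delivered in DMSO.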

Where “and” joins values, the source holds several entries; their conditions need not be identical. Identical values can stand only once. Unmarked numbers belong to inactive results. Records with an inconclusive call do not appear. Calls of active or inactive are those of the source. Calls follow the shape of the dose curve; as a rule, active = well fitted curve in the direction sought with a large enough effect in the repeat runs; inconclusive = weak or mixed curves; inactive = no such curve, though single readings can be large; an effect the other way counts as inactive or inconclusive.

Chain of Cytochrome P450 2D6 (Homo sapiens) (P10635 whole entry, looked up): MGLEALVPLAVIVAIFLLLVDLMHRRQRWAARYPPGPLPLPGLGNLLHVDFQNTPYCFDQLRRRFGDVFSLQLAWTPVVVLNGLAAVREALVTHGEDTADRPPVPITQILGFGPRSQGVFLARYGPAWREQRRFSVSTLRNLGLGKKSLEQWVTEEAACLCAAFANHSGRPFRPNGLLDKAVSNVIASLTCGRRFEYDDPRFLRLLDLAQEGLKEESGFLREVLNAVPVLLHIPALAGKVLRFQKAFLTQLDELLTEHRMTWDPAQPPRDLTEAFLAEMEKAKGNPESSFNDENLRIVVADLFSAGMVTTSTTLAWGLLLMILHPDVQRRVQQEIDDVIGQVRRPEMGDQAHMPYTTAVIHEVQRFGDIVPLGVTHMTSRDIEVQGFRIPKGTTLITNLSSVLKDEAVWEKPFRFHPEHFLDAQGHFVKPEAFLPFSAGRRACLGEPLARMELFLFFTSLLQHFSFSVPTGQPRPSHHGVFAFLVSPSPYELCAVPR
Chain of Cytochrome P450 2C9 (Homo sapiens) (P11712 whole entry, looked up): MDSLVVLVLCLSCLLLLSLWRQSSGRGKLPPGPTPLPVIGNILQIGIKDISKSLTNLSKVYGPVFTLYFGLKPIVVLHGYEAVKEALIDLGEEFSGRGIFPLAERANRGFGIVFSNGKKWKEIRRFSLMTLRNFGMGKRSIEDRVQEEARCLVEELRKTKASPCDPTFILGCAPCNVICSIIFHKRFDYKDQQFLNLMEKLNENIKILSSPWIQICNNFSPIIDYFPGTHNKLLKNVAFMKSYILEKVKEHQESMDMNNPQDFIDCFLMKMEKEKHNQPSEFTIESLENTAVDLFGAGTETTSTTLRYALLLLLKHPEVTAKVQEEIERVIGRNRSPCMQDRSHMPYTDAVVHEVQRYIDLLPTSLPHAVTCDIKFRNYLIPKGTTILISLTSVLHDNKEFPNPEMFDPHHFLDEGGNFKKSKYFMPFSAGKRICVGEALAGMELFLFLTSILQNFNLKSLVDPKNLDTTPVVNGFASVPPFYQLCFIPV
Chain of Cytochrome P450 2C19 (Homo sapiens) (P33261 whole entry, looked up): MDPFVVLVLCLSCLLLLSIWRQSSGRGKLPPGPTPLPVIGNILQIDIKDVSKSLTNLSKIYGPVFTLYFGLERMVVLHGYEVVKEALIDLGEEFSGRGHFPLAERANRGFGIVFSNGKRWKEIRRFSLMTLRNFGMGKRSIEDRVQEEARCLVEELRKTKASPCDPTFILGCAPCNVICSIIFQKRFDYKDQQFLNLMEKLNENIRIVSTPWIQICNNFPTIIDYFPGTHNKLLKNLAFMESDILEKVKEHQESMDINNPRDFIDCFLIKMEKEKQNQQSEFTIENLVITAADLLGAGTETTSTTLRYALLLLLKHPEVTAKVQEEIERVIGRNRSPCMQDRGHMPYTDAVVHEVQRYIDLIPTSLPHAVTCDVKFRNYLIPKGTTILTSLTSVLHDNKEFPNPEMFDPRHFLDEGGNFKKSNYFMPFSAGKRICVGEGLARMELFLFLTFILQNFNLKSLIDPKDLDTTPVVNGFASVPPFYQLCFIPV
Chain of Nuclear receptor subfamily 1 group I member 2 (Rattus norvegicus) (Q9R1A7 whole entry, looked up): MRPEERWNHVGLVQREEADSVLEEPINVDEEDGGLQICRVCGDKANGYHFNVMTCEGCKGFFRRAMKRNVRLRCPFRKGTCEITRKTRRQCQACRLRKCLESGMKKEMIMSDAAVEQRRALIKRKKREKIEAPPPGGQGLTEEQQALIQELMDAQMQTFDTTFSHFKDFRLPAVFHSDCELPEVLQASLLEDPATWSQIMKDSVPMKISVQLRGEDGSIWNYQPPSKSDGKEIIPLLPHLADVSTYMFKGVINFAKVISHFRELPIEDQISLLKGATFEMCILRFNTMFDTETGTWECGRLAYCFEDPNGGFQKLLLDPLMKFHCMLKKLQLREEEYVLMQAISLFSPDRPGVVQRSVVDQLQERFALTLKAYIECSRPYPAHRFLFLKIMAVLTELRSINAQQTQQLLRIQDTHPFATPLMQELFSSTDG

As to `O=CC=C(c1ccccc1)c1ccccc1`, the Potency in [1] is 54.9 µM (active); in test [2] it was 69.1 µM (active); in [3] it was 20.2 µM (active).
As for `Oc1ccc2cc(SSc3ccc4cc(O)ccc4c3)ccc2c1`, the Potency in [1] was 48.6 µM (active) and 54.5 µM (active); in [2], 17.2 µM (active) and 15.4 µM (active); in test [3] it was 71.1 µM (active) and 39.9 µM (active).
With `OCCCCCCCCCCCCBr`, the Potency result in test [4], in test [5], in test [2], in test [6], in test [7] and in [3] was “inactive” each time.
Take `CCOC(=O)O[C@]1(C(=O)OCCl)CC[C@H]2[C@@H]3CCC4=CC(=O)C=C[C@]4(C)[C@H]3[C@@H](O)C[C@@]21C`: the Potency entry in test [4], in test [5], in [8], in [6], in test [7] and in test [3] was “inactive” in each case. In addition, the values for the Potency in test [2] and in test [9] were 5.96 µM (active) and 14.1 µM (active), respectively.
Regarding `O=C(Oc1ccccc1)c1ccccc1C(=O)Oc1ccccc1`, the Potency result in test [4], in [5], in [2] and in test [6] was “inactive” each time. For the same compound, the values for the Potency in test [7] and in test [3] were 15.9 µM (active) and 12.6 µM (active), respectively.
Consider `Cc1cc(N)c(S(=O)(=O)O)cc1Cl`, for which the Potency result in test [4], in test [5], in test [2], in [6] and in test [7] was “inactive” each time. In test [3], the Potency was 28.6 µM (active).
`CCCCCCCCCCCC(=O)NCCCN(C)C`: the Potency is 54.5 µM (active) in test [1], 24.3 µM (active) in test [2] and 12.6 µM (active) in test [6].
As for `C/C(=C(/OCCOc1ccc(Cl)cc1)c1ccc(Cl)cc1Cl)n1ccnc1`, the Potency result in [4] and in test [5] was “inactive” each time. Also, the Potency in test [2] is 10.6 µM (active); in test [6], 1.55 µM (active); in [7], 0.776 µM (active); in [3] it was 0.871 µM (active).
Take `C[n+]1cc2c3c(ccc2c2ccc4cc5c(cc4c21)OCO5)OCO3`: the Potency in test [4] was 1.3 µM (active); in [5], 5.17 µM (active); in test [6], 6.74 µM (active); in test [7] it was 1.07 µM (active). Also, in [2], the activation is -46.6% [at 19 µM].
Regarding `[O-][n+]1ccccc1SSc1cccc[n+]1[O-]`, the caspase-3/7 activation in test [4] is -5.93% [at 19 µM]. In addition, the Potency is 4.11 µM (active) in test [5], 11.2 µM (active) in test [9], 0.536 µM (active) in test [7] and 1.51 µM (active) in test [3]. In addition, the activation in test [2] was -49.4% [at 19 µM]. Moreover, the max activation in test [10] is -9.36%. Further, the Potency entry in test [8] is “inactive”.
In the case of `Cc1ccc(O)c(C(C)(C)C)c1`, the Potency entry in test [4], in test [5], in [2] and in [6] was “inactive” in each case. Moreover, the Potency in test [7] was 35.5 µM (active) and 35.6 µM (active).
Take `O=C1Cc2cc(CCN3CCN(c4nsc5ccccc45)CC3)c(Cl)cc2N1`: the Potency entry in [4], in [5] and in test [9] was “inactive” each time. The Potency in [3] is 27.5 µM (active).
Take `CCC(Cl)C(Cl)C(Cl)CC(Cl)C(Cl)C(C)Cl` (centres undefined): the Potency entry in [4] and in test [5] was “inactive” each time. In addition, the values for the Potency in test [2], in test [6] and in test [3] were 21.7 µM (active), 35.6 µM (active) and 7.96 µM (active), respectively.
As to `Nc1ccc2c3c(cccc13)-c1ccccc1-2`, the Potency entry in test [4] and in [6] was “inactive” throughout. Moreover, the values for the Potency in [2] and in [3] were 27.6 µM (active) and 32.1 µM (active), respectively.
As for `Cc1cccc(N(C)C(=S)Oc2ccc3c(c2)C2CCC3C2)c1` (centres undefined), the Potency entry in test [4] and in test [5] was “inactive” throughout. Further, the Potency in [2] was 11.9 µM (active); in [7], 1.74 µM (active); in [3], 15.5 µM (active).
In the case of `CCOc1ccc2nc3cc(N)ccc3c(N)c2c1`, the Potency result in test [4], in [2], in [8], in test [9], in test [7] and in test [3] was “inactive” in each case. Also, the max activation in [10] is 1.69%.
In the case of `CCCC(C)c1ccccc1O` (centres undefined), the Potency entry in test [4], in test [5], in test [2] and in test [7] was “inactive” throughout. Moreover, in test [3], the Potency is 35.6 µM (active).
On to `O=C1c2ccccc2Cc2ccccc21`, for which, in [4], the Potency entry was “inactive”. The Potency was 27.5 µM (active) in [2], 9.01 µM (active) in test [7] and 16 µM (active) in [3].
Consider `CCCCCCOC(=O)c1ccc(O)cc1`, for which the Potency result in test [4], in [5] and in test [2] was “inactive” throughout. For the same compound, the Potency in [7] was 11.3 µM (active) and 20 µM (active); in test [3] it was 35.6 µM (active) and 39.9 µM (active).
On to `CCCCC(CC)COP(=O)(O)OCC(CC)CCCC` (centres undefined), for which the Potency result in test [4] and in test [5] was “inactive” throughout. Besides, the Potency in test [2] is 61.3 µM (active) and 54.5 µM (active); in test [6], 50.2 µM (active); in [7], 31.8 µM (active) and 31.7 µM (active); in test [3], 22.5 µM (active) and 17.8 µM (active).
`NNC(=O)c1cccc(C(=O)NN)c1`: the Potency result in test [4], in test [5], in test [2] and in test [7] was “inactive” each time. Moreover, the Potency in [3] was 35.6 µM (active).
On to `Oc1ccc2c(c1)-c1ccccc1C2`, for which the Potency entry in test [4], in [5] and in [6] was “inactive” each time. The Potency in test [2] was 68.6 µM (active); in [7], 39.9 µM (active); in test [3], 39.9 µM (active).
Regarding `CCC(C)Nc1ccc(NC(C)CC)cc1` (centres undefined), in test [4], the Potency entry is “inactive”. Moreover, the Potency in test [5] is 27.8 µM (active); in [6], 2.88 µM (active); in test [7], 1.82 µM (active); in [3] it was 5.12 µM (active).
In the case of `CCCCCCCCCCCCCCCCCC[N+](C)(C)C`, the Potency entry in test [4] and in [2] was “inactive” in each case. Moreover, the Potency was 89.6 µM (active) in [7] and 63.5 µM (active) in test [3].
As for `Cc1cccc(S(=O)(=O)O)c1C`, the Potency entry in [4], in [5], in [2], in test [6] and in test [3] was “inactive” throughout.
Turning to `CN(C)c1ccc(SC#N)cc1`, the Potency result in test [4] and in [5] was “inactive” in each case. For the same compound, the Potency in test [2] was 9.69 µM (active); in [6], 31.7 µM (active); in test [3], 17.8 µM (active).

For the origin of these results see PubChem BioAssay (Tox21).
